PubChem BioAssay (NCATS)
Results filed as inconclusive are left out. Active and inactive are the calls of the source. Unless noted, calls follow the shape of the dose curve; as a rule, active = well fitted curve in the direction sought with a large enough effect; inconclusive = small, poorly fitted or top-dose-only effect, or another doubt; inactive = no such curve, though single readings can be large; an effect the other way counts as inactive or inconclusive.

Key:
[1] = molecular target: Single-stranded DNA cytosine deaminase (Homo sapiens) (UniProt Q9GZX7); assay: Validation qHTS assay for inhibitors of Activation Induced Cytidine Deaminase (AID): AID signal (AID 1347429)
Chain of Single-stranded DNA cytosine deaminase (Homo sapiens) (Q9GZX7 whole entry, looked up): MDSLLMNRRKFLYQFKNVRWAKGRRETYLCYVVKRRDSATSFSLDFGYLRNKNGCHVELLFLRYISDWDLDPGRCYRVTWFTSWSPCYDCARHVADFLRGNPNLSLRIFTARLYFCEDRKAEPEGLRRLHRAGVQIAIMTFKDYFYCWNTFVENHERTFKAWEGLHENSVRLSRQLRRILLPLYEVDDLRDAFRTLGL
Summary of the method: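 AID and UDG were combined and compounds added at final up to 114 uM, then DJC20/DJC23 FRET substrate was added for 4 hr at room temperature. NaOH was then added for 30 min before fluorescence was read at 540/590 nm.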

[2] = Primary qHTS for inhibitors of La Crosse Virus (LACV) - induced cell death in SH-SY5Y cells (AID 1508616);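 also: top concentration of the series differs between compounds; higher means more rescue of cells from virus-induced death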
Summary of the method: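 Luminescent ATP readout (ATPLite 1step, 5 min room temperature) measured rescue from LACV-induced death after 6 days of infection at 0.01 MOI; normalized to infected DMSO wells and uninfected DMSO wells.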

[3] = molecular target: Calcium and integrin-binding protein 1 (Homo sapiens) (UniProt Q99828); assay: Validation qHTS for Identification of Calcium Integrin Binding protein 1 (CIB1) Competitor (AID 1508618)
Chain of Calcium and integrin-binding protein 1 (Homo sapiens) (Q99828 whole entry, looked up): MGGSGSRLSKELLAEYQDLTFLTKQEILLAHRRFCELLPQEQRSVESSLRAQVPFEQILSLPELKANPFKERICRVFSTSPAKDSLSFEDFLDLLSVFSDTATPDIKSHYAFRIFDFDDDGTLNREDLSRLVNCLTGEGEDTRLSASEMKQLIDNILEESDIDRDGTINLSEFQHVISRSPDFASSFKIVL
Summary of the method: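 In this qHTS validation, the LOPAC set (up to 114 uM) was tested for blocking CIB1 binding to a fluorescein-tagged alphaIIb peptide, with FP detection at 480/540 nm.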

Papain (Carica papaya) = Papain (Carica papaya) (UniProt P00784); assay: Primary qHTS assay for inhibitors of the protease papain (AID 1645873);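 also: papain turnover of Z-FR-AMC read as the AMC fluorescence gain over 10 min; series mostly up to about 50 µM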
Chain of Papain (Carica papaya) (P00784 whole entry, looked up, the tested form may be a part): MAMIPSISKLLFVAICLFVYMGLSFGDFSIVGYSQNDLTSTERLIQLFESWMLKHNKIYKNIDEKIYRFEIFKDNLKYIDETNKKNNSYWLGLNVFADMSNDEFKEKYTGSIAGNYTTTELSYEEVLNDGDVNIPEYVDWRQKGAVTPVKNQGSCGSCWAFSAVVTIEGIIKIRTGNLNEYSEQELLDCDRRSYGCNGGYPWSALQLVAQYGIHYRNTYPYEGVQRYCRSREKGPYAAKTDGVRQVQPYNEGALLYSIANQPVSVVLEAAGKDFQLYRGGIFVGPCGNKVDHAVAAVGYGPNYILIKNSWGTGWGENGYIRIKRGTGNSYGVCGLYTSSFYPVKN

[4] = Primary qHTS for inhibitors of nuclear receptor binding SET domain protein 2 (NSD2) in an isogenic RCH-ACV NSD2 p.E1099K mutant (9B) (AID 1645876); also: nearly all actives have a fitted effect of over 70% in size; also: potency is read from the fitted curve at half-maximal effect
[5] = Primary qHTS for small molecule stabilizers of the endoplasmic reticulum resident proteome: Secreted ER Calcium Modulated Protein (SERCaMP) assay (AID 1508630)
Summary of the method: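 GLuc-SERCaMP-expressing SH-SY5Y cells, pretreated 16 h with compound, are challenged with thapsigargin to empty ER calcium stores; after 4 h, coelenterazine is added directly to the medium and luminescence is imaged.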

[6] = Counterscreen qHTS for small molecule stabilizers of the endoplasmic reticulum resident proteome: GLuc-NoTag assay (AID 1508627); also: potency is read from the fitted curve at half-maximal effect
Summary of the method: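 SH-SY5Y cells stably expressing constitutively secreted GLuc (no SERCaMP tag) were pre-incubated 5 h, treated with compound for 19 h, then 100 nM thapsigargin for 4 h at 37C; medium GLuc read by coelenterazine luminescence.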

[7] = Confirmatory qHTS for small molecule stabilizers of the endoplasmic reticulum resident proteome: Secreted ER Calcium Modulated Protein (SERCaMP) assay (AID 1508628); also: potency is read from the fitted curve at half-maximal effect; nearly all actives have a fitted effect of over 40% in size
Summary of the method: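 We seeded SH-SY5Y-GLuc-SERCaMP cells, added compounds (three concentrations in the primary run, eleven up to 76.6 uM in confirmation), incubated 16 h, depleted ER calcium with thapsigargin, and read luciferase 4 h later.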

[8] = Primary qHTS for inhibitors of nuclear receptor binding SET domain protein 2 (NSD2) in an RCH-ACV wild type WT cells (2C) (AID 1645877); also: potency is read from the fitted curve at half-maximal effect; nearly all actives have a fitted effect of over 70% in size
[9] = molecular target: Rap guanine nucleotide exchange factor 3 (Homo sapiens) (UniProt O95398); assay: Confirmatory qHTS for antagonist of cAMP-regulated guanine nucleotide exchange factor 3 (EPAC1) (AID 1645880); also: nearly all actives have a fitted effect of over 55% in size
Chain of Rap guanine nucleotide exchange factor 3 (Homo sapiens) (O95398 whole entry, looked up): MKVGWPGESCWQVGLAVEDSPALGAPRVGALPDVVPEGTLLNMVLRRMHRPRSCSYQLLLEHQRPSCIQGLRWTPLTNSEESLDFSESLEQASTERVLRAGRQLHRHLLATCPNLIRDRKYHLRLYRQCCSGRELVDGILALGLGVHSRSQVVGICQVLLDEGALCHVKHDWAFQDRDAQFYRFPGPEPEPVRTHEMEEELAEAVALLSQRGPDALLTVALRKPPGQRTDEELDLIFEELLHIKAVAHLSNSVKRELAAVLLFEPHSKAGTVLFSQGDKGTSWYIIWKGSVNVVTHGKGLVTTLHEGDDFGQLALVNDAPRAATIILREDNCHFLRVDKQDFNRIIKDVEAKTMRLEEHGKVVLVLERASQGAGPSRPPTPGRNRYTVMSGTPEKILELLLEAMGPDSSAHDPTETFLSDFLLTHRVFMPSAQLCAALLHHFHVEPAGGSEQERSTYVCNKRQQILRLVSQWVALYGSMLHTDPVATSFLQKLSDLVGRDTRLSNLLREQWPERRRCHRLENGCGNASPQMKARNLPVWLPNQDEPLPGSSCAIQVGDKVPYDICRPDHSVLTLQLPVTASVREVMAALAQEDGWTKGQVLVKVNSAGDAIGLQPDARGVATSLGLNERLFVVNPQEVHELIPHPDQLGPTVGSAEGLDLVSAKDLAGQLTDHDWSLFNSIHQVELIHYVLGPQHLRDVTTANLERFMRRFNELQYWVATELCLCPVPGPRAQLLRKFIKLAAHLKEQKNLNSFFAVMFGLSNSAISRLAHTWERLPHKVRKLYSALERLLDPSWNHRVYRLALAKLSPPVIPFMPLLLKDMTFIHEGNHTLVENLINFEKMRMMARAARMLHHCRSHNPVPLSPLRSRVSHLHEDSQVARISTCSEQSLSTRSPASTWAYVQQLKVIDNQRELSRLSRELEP
Summary of the method: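 Nucleotide exchange uses 100 nM EPAC1, 250 nM RAP1B-BODIPY-GDP and 50 uM GDP, with compounds in a concentration-titration series. After 5 min at room temperature, fluorescence (480 nm ex/540 nm em) is read every 5 min for 30 min. Data are normalized to control ATA and DMSO.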

[10] = molecular target: Rap guanine nucleotide exchange factor 3 (Homo sapiens) (UniProt O95398); assay: Confirmatory qHTS for agonist of cAMP-regulated guanine nucleotide exchange factor 3 (EPAC1) (AID 1645881);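 also: EPAC1 catalysed release of BODIPY-GDP from Rap1B seen as fluorescence loss; nearly all actives have a fitted effect of over 75% in size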
[11] = molecular target: Cytochrome P450 2D6 (Homo sapiens) (UniProt P10635); assay: Cytochrome P450 family 2 subfamily D member 6 (CYP2D6) small molecule antagonists: luciferase biochemical (cell-free) qHTS assay (AID 1645840; active = well fitted curve in the direction sought with a large enough effect in the repeat runs; an effect the other way counts as inactive or inconclusive; also: series mostly up to about 57 µM; nearly all actives have a fitted effect of over 55% in size)
Chain of Cytochrome P450 2D6 (Homo sapiens) (P10635 whole entry, looked up): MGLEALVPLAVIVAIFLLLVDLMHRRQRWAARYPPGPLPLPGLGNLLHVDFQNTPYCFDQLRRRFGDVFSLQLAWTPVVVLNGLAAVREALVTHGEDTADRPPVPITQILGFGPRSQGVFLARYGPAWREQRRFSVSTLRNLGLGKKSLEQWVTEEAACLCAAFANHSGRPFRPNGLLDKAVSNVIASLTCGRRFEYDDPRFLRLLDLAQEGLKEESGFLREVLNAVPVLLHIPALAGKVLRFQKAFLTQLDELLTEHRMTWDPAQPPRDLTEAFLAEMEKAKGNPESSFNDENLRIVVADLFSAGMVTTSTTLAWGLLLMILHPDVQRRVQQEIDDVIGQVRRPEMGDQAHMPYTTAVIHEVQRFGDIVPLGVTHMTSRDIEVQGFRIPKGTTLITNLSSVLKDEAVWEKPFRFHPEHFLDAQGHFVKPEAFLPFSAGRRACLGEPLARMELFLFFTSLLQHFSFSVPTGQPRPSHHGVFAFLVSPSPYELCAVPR
Summary of the method: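 P450-Glo luminescent screen: recombinant CYP2D6 enzyme–proluciferin substrate mix preincubated with compound 10 min at room temperature, then NADPH regeneration added for 1 h at room temperature. Detection reagent added for 20 min; luciferin light read as relative luminescence units.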

[12] = molecular target: Cytochrome P450 2C9 (Homo sapiens) (UniProt P11712); assay: Cytochrome P450 family 2 subfamily C member 9 (CYP2C9) small molecule antagonists: luciferase biochemical (cell-free) qHTS assay (AID 1645842; active = well fitted curve in the direction sought with a large enough effect in the repeat runs; an effect the other way counts as inactive or inconclusive; also: series mostly up to about 57 µM; nearly all actives have a fitted effect of over 55% in size)
Chain of Cytochrome P450 2C9 (Homo sapiens) (P11712 whole entry, looked up): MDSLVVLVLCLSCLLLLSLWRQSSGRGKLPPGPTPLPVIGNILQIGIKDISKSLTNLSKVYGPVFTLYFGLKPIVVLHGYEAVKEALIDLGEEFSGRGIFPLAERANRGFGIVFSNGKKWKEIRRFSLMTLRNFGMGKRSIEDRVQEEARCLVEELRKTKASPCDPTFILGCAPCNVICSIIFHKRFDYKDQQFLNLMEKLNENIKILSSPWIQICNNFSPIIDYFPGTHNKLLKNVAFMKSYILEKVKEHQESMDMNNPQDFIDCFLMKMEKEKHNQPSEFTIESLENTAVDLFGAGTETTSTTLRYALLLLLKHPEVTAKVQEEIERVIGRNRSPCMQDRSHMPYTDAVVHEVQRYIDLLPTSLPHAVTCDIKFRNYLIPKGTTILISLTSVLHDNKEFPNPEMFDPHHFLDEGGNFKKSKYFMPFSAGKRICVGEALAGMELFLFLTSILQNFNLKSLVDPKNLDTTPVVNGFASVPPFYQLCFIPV
Summary of the method: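 Luminescence, after 20 min with luciferin detection reagent, reflected CYP2C9 turnover during a 1 h NADPH-driven reaction at 37C. Enzyme-substrate mix contained 0.4% bovine serum albumin and was preincubated with compound 10 min at room temperature.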

Measured: Potency

CCN1/C(=C/C(C)=O)Sc2ccc(OC)cc21
inactive: [1] | [2] | [3] | Papain (Carica papaya) | [4]

COc1cc(C(O)CO)ccc1OS(=O)(=O)O (stereo unspecified)
inactive: [1] | [2] | [5] | Papain (Carica papaya)

N[C@@H](CC(=O)O)C(=O)O
inactive: [1] | [2] | [5] | Papain (Carica papaya)

O=C(c1cc(O)c(O)c([N+](=O)[O-])c1)c1ccccc1F
inactive: [1] | [2] | [5]

CCCCCCCCCCCCCCCC(=O)NCC(COP(=O)([O-])OCC[N+](C)(C)C)OCC (stereo unspecified)
inactive: [1] | [2] | [5]

NC(=S)NCCC[C@H](N)C(=O)O
inactive: [1] | [2] | [5]

CCCn1c(=O)c2[nH]c(-c3ccc(OCC(=O)NCCN)cc3)nc2n(CCC)c1=O
inactive: [1] | [2] | [5]

C[N+](C)(C)CC(=O)[O-]
inactive: [1] | [2] | [5]

N=C(N)SCCc1ccc(CCSC(=N)N)cc1
inactive: [1] | [2] | [5]

Ic1ccc(N2CCN(Cc3c[nH]c4ncccc34)CC2)cc1
inactive: [1] | [2] | [5]

Cc1ccccc1CNc1ncnc2c1ncn2C1OC(CO)C(O)C1O (stereo unspecified)
inactive: [1] | [2] | [5]

NC(N)=NC(=O)c1nc(Cl)c(N2CCCCCC2)nc1N
inactive: [1] | [2] | [3] | Papain (Carica papaya)

CN(C)c1ccc(/C=C2\C(=O)Nc3ccccc32)cc1
inactive: [1] | [2] | [5] | Papain (Carica papaya)

CCCCCCCCCCCCCCCCCCNC(=O)OCC(COP(=O)([O-])OCC[n+]1ccsc1)OC (stereo unspecified)
inactive: [1] | [2] | [5]

Cn1cc(C2=C(c3ccc(Cl)cc3Cl)C(=O)NC2=O)c2ccccc21
active: [6] 0.447 µM | [7] 39.8 µM | [4] 6.51 µM | [8] 6.51 µM
not listed: [3] | [11] | [12]
inactive: all other assays above

CO/N=C(\C(=O)N[C@@H]1C(=O)N2C(C(=O)O)=C(COC(C)=O)CS[C@H]12)c1csc(N)n1
inactive: [1] | [2] | [5] | [11] | [12] | Papain (Carica papaya)

CNC(=O)[C@H]1O[C@@H](n2cnc3c(NCc4cccc(I)c4)ncnc32)[C@H](O)[C@@H]1O
inactive: [1] | [3] | [5] | Papain (Carica papaya)

CC(C)NC[C@@H](O)c1ccc(O)c(O)c1
inactive: [1] | [2] | Papain (Carica papaya)
